Measurements published in ChEMBL document CHEMBL1961873, “Compounds: GSK PKIS; Assays: Nanosyn kinase panel” (2012).

Biological target: Serine/threonine-protein kinase Chk2 (Homo sapiens) (UniProt O96017)
Conditions: at 1 µM
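Also: reported value is the mean inhibition.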

Chain of Serine/threonine-protein kinase Chk2 (Homo sapiens) (O96017 whole entry): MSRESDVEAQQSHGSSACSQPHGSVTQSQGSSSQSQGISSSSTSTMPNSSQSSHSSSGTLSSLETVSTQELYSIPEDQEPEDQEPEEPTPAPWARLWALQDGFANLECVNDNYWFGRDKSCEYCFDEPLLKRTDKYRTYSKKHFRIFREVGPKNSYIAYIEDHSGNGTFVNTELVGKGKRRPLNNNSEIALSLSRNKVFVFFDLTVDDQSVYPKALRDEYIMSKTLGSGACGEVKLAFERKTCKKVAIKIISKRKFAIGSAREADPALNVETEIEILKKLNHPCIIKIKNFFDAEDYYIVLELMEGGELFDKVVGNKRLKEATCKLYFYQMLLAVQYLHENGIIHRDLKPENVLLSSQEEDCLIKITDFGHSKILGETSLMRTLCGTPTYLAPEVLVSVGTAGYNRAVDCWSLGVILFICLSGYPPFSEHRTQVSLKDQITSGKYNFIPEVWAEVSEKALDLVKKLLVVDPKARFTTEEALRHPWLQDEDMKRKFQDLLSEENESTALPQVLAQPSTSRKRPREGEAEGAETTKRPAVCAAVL

Row | SMILES | inhibition
1 | O=C(Nc1n[nH]c2cc(-c3ccccc3)ccc12)C1CC1 | 3.79%
2 | Cc1ccc(C(=O)NC2CCC2)cc1-c1ccc(C(=O)NCC2CC2)cc1 | 3.06%
3 | O=C(Nc1n[nH]c2cc(-c3cc(F)ccc3F)ccc12)C1CC1 | 3.25%
4 | CNC(=O)c1cncc(/C=C/c2c(C)cccc2C)c1 | -0.03%
5 | O=C(Nc1n[nH]c2nc(-c3ccc(O)cc3)c(Br)cc12)C1CC1 | 4.23%
6 | NS(=O)(=O)c1ccc(N/N=C2\C(=O)Nc3ccc(-c4cnco4)cc32)cc1 | 5.7%
7 | Fc1ccc(-c2ncn(CCCN3CCOCC3)c2-c2ccncc2)cc1 | -1.12%
8 | C[C@@H](Oc1cc(-n2cnc3ccc(OCC4CCN(C)CC4)cc32)sc1C(N)=O)c1ccccc1Cl | 6.43%
9 | CCc1ccc(Oc2nccc(-c3c(-c4ccc(F)cc4)ncn3C3CCNCC3)n2)cc1 | 5.66%
10 | COc1cccc(/C=N/Nc2ncnc3c2cnn3-c2cccc(OC)c2)c1 | 4.99%
11 | COc1ccc2cc(-c3c(-c4ccncc4)nc(-c4ccc(S(C)(=O)=O)cc4C)n3C)ccc2c1 | -0.36%
12 | CS(=O)(=O)CCNCc1ccc(-c2ccc3ncnc(Nc4ccc(OCc5ccccc5)c(Br)c4)c3c2)o1 | 2.92%
13 | Fc1ccc(-c2ncn(C3CCNCC3)c2-c2ccnc(Oc3ccc(Oc4ccccc4)cc3)n2)cc1 | 13.4%
14 | O=C1Nc2ccc(I)cc2C1=Cc1cc(Br)c(O)c(Br)c1 | 9.44%
15 | COc1cc(Nc2ncc3c(C)nc(-c4cccc(Oc5ccccc5)c4)n3n2)cc(OC)c1OC | 11.6%
16 | CN1CCN(CCCNc2nc3ccc(Oc4ccc(NC(=O)Nc5cc(C(F)(F)F)ccc5F)cc4)cc3[nH]2)CC1 | 0.77%
